Mdm2-MdmX inh: inhibitors of human Mdm2-MdmX association, primary screen, cell-based, luminescence, split luciferase, SaOS-2, uHTS; hit rate 3% among 330,000; inhibition, % at 8 µM; SaOS-2 split-luciferase Mdm2/MdmX complementation;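 active = inhibition of at least 50% at 8 µM in the primary screen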
HIF-2a block: HIF-2a reporter inhibitors, primary screen, luminescence, 786-0 RCC cells | 786-0 RCC cells HIF-2a reporter, luciferase luminescence, overnight | inhibition, % at 18.8 µM | hit rate 0.72% among 360,000;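 active = inhibition of the luminescence signal of 40% or more relative to plate controls, in a single-dose primary screen at 18.75 µM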
ABHD5-PLIN5 inh: ABHD5-PLIN5 interaction inhibitors, primary screen, cell lysate, split luciferase complementation, luminescence. inhibition, % at 4 µM. Perilipin-5 (Homo sapiens) + 1-acylglycerol-3-phosphate O-acyltransferase ABHD5 (Homo …. Split G. princeps luciferase complementation, 4 h. hit rate 0.78% among 360,000;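 active = inhibition above the mean inhibition across every tested compound plus 3 SD, cut at about 22% in these data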
Target sequence (Q00G26 whole entry, looked up): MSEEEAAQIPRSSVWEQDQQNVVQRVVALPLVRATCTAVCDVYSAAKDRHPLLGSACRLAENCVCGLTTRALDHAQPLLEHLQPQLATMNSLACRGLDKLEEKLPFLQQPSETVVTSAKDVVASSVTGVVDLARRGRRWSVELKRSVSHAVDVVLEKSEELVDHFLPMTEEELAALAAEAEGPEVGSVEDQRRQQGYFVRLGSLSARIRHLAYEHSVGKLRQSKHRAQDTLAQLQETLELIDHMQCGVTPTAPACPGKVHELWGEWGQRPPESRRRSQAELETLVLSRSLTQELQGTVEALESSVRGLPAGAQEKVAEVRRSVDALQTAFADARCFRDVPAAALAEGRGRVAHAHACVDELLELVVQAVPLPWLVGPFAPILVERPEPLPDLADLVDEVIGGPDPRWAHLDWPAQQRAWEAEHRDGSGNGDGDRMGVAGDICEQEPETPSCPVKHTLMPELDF
Target sequence (Q8WTS1 whole entry, looked up): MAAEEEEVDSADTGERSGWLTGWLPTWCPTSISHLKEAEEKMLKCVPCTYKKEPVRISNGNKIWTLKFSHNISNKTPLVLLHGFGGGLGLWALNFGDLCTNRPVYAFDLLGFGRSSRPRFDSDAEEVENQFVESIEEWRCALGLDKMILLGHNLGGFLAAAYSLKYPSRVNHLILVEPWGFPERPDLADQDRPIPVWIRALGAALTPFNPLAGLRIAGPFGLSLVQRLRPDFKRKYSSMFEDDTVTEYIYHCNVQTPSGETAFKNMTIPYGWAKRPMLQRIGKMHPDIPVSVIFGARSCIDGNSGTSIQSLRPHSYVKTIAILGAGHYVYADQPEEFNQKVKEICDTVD
KKLEB cytotox: cytotoxicity in KKLEB CF airway cells, primary screen, cytotoxicity control for CF NF-kB inhibitor project, cell-based, uHTS, fluorescence assay plates; AID 602141, 2011; KKLEB CF airway cells viability, ATPlite luminescence, overnight; active compounds read low; cells stimulated with P. aeruginosa culture filtrate; activity change (cytotoxicity), % at 5 µM; hit rate 0.36% among 360,000;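 active = corrected activity change at or below -50% at 5 µM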
Peg3 prom inh: Peg3 promoter-driven luciferase inhibitors, primary screen, cell-based, HeLa, luciferase luminescence; HeLa PEG-Prom luciferase reporter, overnight; inhibition, % at 20 µM; hit rate 1.7% among 360,000; AID 588405, 2011;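 active = inhibition of at least 50% at 20 µM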
CF NFkB block: inhibitors of PAF-induced NF-kB signaling, primary screen, cell-based, GFP fluorescence, uHTS | hit rate 0.86% among 360,000 | KKLEB NF-kB-GFP reporter, GFP fluorescence overnight | inhibition, % at 5 µM;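 active = at least 50% inhibition at 5 µM, scaled per plate between neutral and stimulator controls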;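 note: PAF is a Pseudomonas aeruginosa culture filtrate used as stimulus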
CF NFkB conf: inhibitors of PAF-induced NF-kB signaling, retest, confirmation, cell-based, GFP fluorescence, single concentration; KKLEB CF airway cells, overnight; hit rate 64% among 1,300; inhibition, % at 5 µM; shares compounds with CF NFkB block; in the data active = inhibition above about 40%;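 note: stimulus PAF is a Pseudomonas aeruginosa filtrate and not platelet activating factor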
Large screens that a line does not name were inactive (follow-up assays come after a bar, where shown). Shown are actives, neighbours in structure and some others; about 4.6% of the full set was active somewhere.

CCCC(C)C(=O)Nc1ncc(S(=O)(=O)c2ccc([N+](=O)[O-])cc2)s1 (stereo not drawn)	none
COC(=O)c1cc(=O)nc(NN=Cc2ccc(C)cc2)s1	none (no result: Mdm2-MdmX inh)
O=C(NC1CCCCC1)C(c1ccccc1)n1c(=O)c(-c2cc3ccccc3[nH]2)nc2ccccc21 (stereo not drawn)	none (no result: Mdm2-MdmX inh, KKLEB cytotox, Peg3 prom inh, CF NFkB block)
Cc1ccc(S(=O)(=O)N2[C@@H](c3ccc(C(C)(C)C)cc3)C(C(=O)O)=CC[C@H]2c2ccc(C(C)C)cc2)cc1	CF NFkB block 62.3 | CF NFkB conf 53.0
CCCCCCCCCCCCCCCC(O)C(N)CO (stereo not drawn)	CF NFkB block 61.0 | CF NFkB conf inactive
COc1ccc(S(=O)(=O)N2CCC3CC2c2c(-c4ccc(C(F)(F)F)cc4)cccc23)cc1 (stereo not drawn)	none (no result: Mdm2-MdmX inh)
Cc1oc(-c2ccc(Cl)cc2)nc1CN1CCC(C(=O)NCc2cccs2)CC1	none
CCCNC(=O)N1C[C@H](O)COC[C@H]2O[C@@H](CC(=O)N[C@@H]3CCN(Cc4ccccc4)C3)CC[C@@H]21	none (no result: Mdm2-MdmX inh, KKLEB cytotox, Peg3 prom inh, CF NFkB block)
Cc1ccc(C)c(S(=O)(=O)N(C(=O)c2ccncc2)c2ccc(OC(=O)c3ccncc3)cc2)c1	CF NFkB block 69.0 | CF NFkB conf 85.0
COc1cc(Cl)c(C)cc1NC(=O)CSc1sc2c(O)cc(=O)[nH]c2c1C#N	none
O=C(COC(=O)C1CCN(c2ccc(C(F)(F)F)cn2)CC1)Nc1cccc(F)c1	CF NFkB block 64.0 | CF NFkB conf inactive
CC1(C)OC2CC3C4CC(F)C5=CC(=O)C=CC5(C)C4(F)C(O)CC3(C)C2(C(=O)CO)O1 (stereo not drawn)	CF NFkB block 75.2 | CF NFkB conf inactive
c1ccc(-c2noc(-c3ccno3)n2)nc1	none
Nc1cccc([N+](=O)[O-])c1	none
NS(=O)(=O)c1ccc(Cc2ncc(C(F)(F)F)cc2Cl)s1	none
C=Cc1ccc(CC2(C)C(=O)Nc3ccc(-c4cccnc4)cc32)cc1 (stereo not drawn)	CF NFkB block 74.4 (no result: Mdm2-MdmX inh) | CF NFkB conf 86.7
O=C(Cn1cc(COc2ccccc2[N+](=O)[O-])nn1)c1ccc(O)cc1	none (no result: Mdm2-MdmX inh)
Cn1c(SCC(=O)NCC2CCCO2)nnc1-c1ccc(Cl)cc1 (stereo not drawn)	none
C[C@H](CO)N1C[C@H](C)[C@@H](CN(C)Cc2ccc(-c3ccccc3)cc2)Oc2c(NS(=O)(=O)c3ccccc3)cccc2C1=O	none
C=CCn1c(SCC(C)=O)nc2scc(-c3ccc(C)o3)c2c1=O	none
CC(=O)c1c(O)cc2c3c1OC(C)(C)C1CCC(C)(CC31)O2 (stereo not drawn)	CF NFkB block 74.1 (no result: Mdm2-MdmX inh) | CF NFkB conf 65.5
Cc1ccccc1-c1cccc([C@@H]2C[C@H]3[C@H](CON3C)CN2Cc2cc(Cl)cc(Cl)c2)c1	none (no result: Mdm2-MdmX inh)
O=C(NCc1ccccn1)C1CCCN(S(=O)(=O)c2cc(Cl)ccc2Cl)C1 (stereo not drawn)	Peg3 prom inh 99.0, CF NFkB block 87.2 (no result: Mdm2-MdmX inh) | CF NFkB conf inactive
COCOc1ccc(/C=C/C(=O)c2c(O)cc(OCOC)cc2OCOC)cc1	CF NFkB block 51.9 | CF NFkB conf inactive
O=C1NC(=O)C(=Cc2ccc(Cl)cc2Cl)S1	CF NFkB block 53.9 (no result: Mdm2-MdmX inh) | CF NFkB conf inactive
Cc1cc(C)c(O)c(CN(C)Cc2cc(Cl)cc(Cl)c2O)c1	CF NFkB block 60.3 (no result: Mdm2-MdmX inh) | CF NFkB conf 74.8
O=C(CCCCn1ccc(=O)[nH]c1=O)Nc1ccc(O)c(C(=O)O)c1	none (no result: Mdm2-MdmX inh)
Cc1nc2c(-c3ccc(F)cc3)c(C)nn2c(C)c1CCC(=O)Nc1ccccc1	none
CNc1cncc(-c2ccc(OC)c(OC)c2)n1	CF NFkB block 56.2 (no result: Mdm2-MdmX inh) | CF NFkB conf inactive
CCOC1=C2CN(S(=O)(=O)c3ccc(C)cc3)[C@@H](c3cccs3)C[C@H]2[C@H]2C(=O)N(c3ccccc3)C(=O)[C@H]2C1	none (no result: Mdm2-MdmX inh)

Assay outcomes deposited in PubChem BioAssay by several laboratories.
